Test results as given in PubChem BioAssay (EPA / NIEHS).
Activity calls are given as the source filed them. Rule for the calls: active = hit-call score of the fitted dose curve at least 0.9, where 1 is the maximum; inactive = score below 0.9.

Legend:
Settings in all cases: mRNA level, 48 h; actives raise or lower the signal
MYC, MYC (gene 4609) = assay: LTEA_HepaRG_MYC: Life Technologies and Expression Analysis (LTEA) Assay for MYC using HepaRG (AID 2283518)
Outline: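 MYC transcript changes, up or down relative to 0.5% DMSO, from TaqMan qRT-PCR normalized to three housekeeping genes. Human HepaRG cultures received chemicals for 48 h at eight half-log concentrations up to 100 uM, in duplicate.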

[1] = read-out: matrix metalloproteinase-3 (MMP3), MMP3 (gene 4314); assay: LTEA_HepaRG_MMP3: Life Technologies and Expression Analysis (LTEA) Assay for matrix metalloproteinase-3 (MMP3) using HepaRG (AID 2283519)
Outline: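 qRT-PCR read-out of MMP3 mRNA (normalised to three housekeeping genes) in HepaRG liver cells after 48 h chemical exposure; 8-point half-log series, top 100 uM, 0.5% DMSO vehicle. Bidirectional curve fitting against DMSO baseline.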

[2] = read-out: Paternally Expressed 10 (PEG10), PEG10 (gene 23089); assay: LTEA_HepaRG_PEG10: Life Technologies and Expression Analysis (LTEA) Assay for Paternally Expressed 10 (PEG10) using HepaRG (AID 2283520);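 for AC50: PEG10 transcript by qRT-PCR normalised to ACTB GAPDH and POLR2A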
Outline: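 After 48 h exposure of differentiated HepaRG cells (0.5% DMSO vehicle, eight concentrations up to 100 uM, duplicates), PEG10 mRNA was measured by TaqMan qRT-PCR. Values were normalised to endogenous control genes and analysed bidirectionally against vehicle.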

[3] = read-out: Nuclear factor NF-kappa-B p105 subunit (Homo sapiens) (UniProt P19838); assay: LTEA_HepaRG_NFKB1: Life Technologies and Expression Analysis (LTEA) Assay for Nuclear Factor Kappa B Subunit 1 (NFKB1) using HepaRG (AID 2283521)
Outline: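 Differentiated human HepaRG cells were exposed for 48 h in serum-free induction medium to eight concentrations (top 100 uM, half-log steps, 0.5% DMSO), in duplicate. NFKB1 mRNA was measured by TaqMan qRT-PCR, normalized to ACTB/GAPDH/POLR2A, and fitted bidirectionally against DMSO.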

[4] = read-out: Protein phosphatase 2A (PPP2R4), PTPA (gene 5524); assay: LTEA_HepaRG_PPP2R4: Life Technologies and Expression Analysis (LTEA) Assay for Protein phosphatase 2A (PPP2R4) using HepaRG (AID 2283522)
Outline: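 Using HepaRG cultures maintained in 0.5% DMSO, chemicals are tested 48 h at up to 100 uM in duplicate. Induction or suppression of PPP2R4 mRNA, measured by qRT-PCR, is fitted bidirectionally against the vehicle baseline.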

[5] = read-out: Phosphatase and tensin (PTEN), PTEN (gene 5728); assay: LTEA_HepaRG_PTEN: Life Technologies and Expression Analysis (LTEA) Assay for Phosphatase and tensin (PTEN) using HepaRG (AID 2283523)
Outline: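 HepaRG, 48 h exposure, 8-pt half-log series from 100 uM top, 0.5% DMSO vehicle, duplicates. Readout: Fluidigm qRT-PCR of PTEN transcript; housekeeping normalization (ACTB, GAPDH, POLR2A). Gain or loss fitted relative to DMSO baseline.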

[6] = read-out: solute carrier (SLC22A1), SLC22A1 (gene 6580); assay: LTEA_HepaRG_SLC22A1: Life Technologies and Expression Analysis (LTEA) Assay for solute carrier (SLC22A1) using HepaRG (AID 2283524)
Outline: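 qRT-PCR readout (TaqMan, Fluidigm arrays) of SLC22A1 transcript, normalized to three housekeeping genes; bidirectional curve fit relative to 0.5% DMSO vehicle. Differentiated human HepaRG cells, 48 h chemical exposure, top concentration 100 uM, half-log steps, eight points.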

[7] = read-out: Pyruvate Dehydrogenase Kinase 4 (PDK4), PDK4 (gene 5166); assay: LTEA_HepaRG_PDK4: Life Technologies and Expression Analysis (LTEA) Assay for Pyruvate Dehydrogenase Kinase 4 (PDK4) using HepaRG (AID 2283525)
Outline: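 HepaRG (human liver line), 48 h chemical exposure, 8-pt half-log CRC top 100 uM, 0.5% DMSO vehicle, duplicates. Readout: TaqMan qRT-PCR of PDK4 mRNA, housekeeping-normalized; gain/loss fit relative to DMSO baseline.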

[8] = read-out: NAD(P)H dehydrogenase [quinone] 1 (NQO1), NQO1 (gene 1728); assay: LTEA_HepaRG_NQO1: Life Technologies and Expression Analysis (LTEA) Assay for NAD(P)H dehydrogenase [quinone] 1 (NQO1) using HepaRG (AID 2283526)
Outline: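 In this assay, gene expression is read by qRT-PCR after 48 h exposure of HepaRG cells to eight concentrations (max 100 uM, half-log) in 0.5% DMSO. Each chemical runs in duplicate, and activity is scored relative to vehicle.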

[9] = read-out: Nuclear factor erythroid 2-related factor 2 (Homo sapiens) (UniProt Q16236); assay: LTEA_HepaRG_NFE2L2: Life Technologies and Expression Analysis (LTEA) Assay for Nuclear factor erythroid 2-related factor 2 (NFE2L2) Transcription Factor using HepaRG (AID 2283527)
Outline: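 HepaRG, 48 h dosing, 8-pt half-log series from 100 uM in 0.5% DMSO, duplicates. Read-out: NFE2L2 mRNA by qRT-PCR (ACTB/GAPDH/POLR2A normalization). Bidirectional curve fit vs DMSO baseline.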

[10] = read-out: succinate dehydrogenase complex iron sulfur subunit B (SDHB), SDHB (gene 6390); assay: LTEA_HepaRG_SDHB: Life Technologies and Expression Analysis (LTEA) Assay for succinate dehydrogenase complex iron sulfur subunit B (SDHB) using HepaRG (AID 2283528)
Outline: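 HepaRG, 48 h exposure, 8-pt half-log series from 100 uM in 0.5% DMSO, duplicates. Readout: SDHB mRNA by Fluidigm qRT-PCR vs housekeeping genes; bidirectional fit relative to DMSO.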

[11] = read-out: solute carrier (SLCO1B1), SLCO1B1 (gene 10599); assay: LTEA_HepaRG_SLCO1B1: Life Technologies and Expression Analysis (LTEA) Assay for solute carrier (SLCO1B1) using HepaRG (AID 2283530)
Outline: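 SLCO1B1 transcript levels were quantified by TaqMan qRT-PCR using three housekeeping genes for normalization. This followed 48 h chemical exposure (100 uM top, half-log, 8 points, 0.5% DMSO) of HepaRG liver cells, with gain or loss fitted relative to DMSO.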

[12] = read-out: sulfotransferase 2A1 (SULT2A1), SULT2A1 (gene 6822); assay: LTEA_HepaRG_SULT2A1: Life Technologies and Expression Analysis (LTEA) Assay for sulfotransferase 2A1 (SULT2A1) using HepaRG (AID 2283531)
Outline: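 Expression change of SULT2A1, by qRT-PCR with three housekeeping-gene normalization, was scored bidirectionally versus DMSO. Cells: differentiated HepaRG, dosed in duplicate for 48 h across 8 points, highest 100 µM, half-log dilution, 0.5% DMSO.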

[13] = read-out: Transforming Growth Factor (TGFA), TGFA (gene 7039); assay: LTEA_HepaRG_TGFA: Life Technologies and Expression Analysis (LTEA) Assay for Transforming Growth Factor (TGFA) using HepaRG (AID 2283532)
Outline: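 qRT-PCR read-out of TGFA transcript, normalized to three housekeeping genes, fitted bidirectionally against 0.5% DMSO baseline. Human HepaRG cultures received chemicals for 48 h at eight half-log concentrations, top 100 uM.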

[14] = read-out: Tumor necrosis factor receptor 1 (TNFRSF1A), TNFRSF1A (gene 7132); assay: LTEA_HepaRG_TNFRSF1A: Life Technologies and Expression Analysis (LTEA) Assay for Tumor necrosis factor receptor 1 (TNFRSF1A) using HepaRG (AID 2283535)
Outline: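 mRNA measured by qRT-PCR (TaqMan, Fluidigm arrays) against ACTB/GAPDH/POLR2A housekeepers after 48 h chemical exposure of HepaRG cells. Top concentration 100 uM, half-log 8-point series, duplicates; vehicle 0.5% DMSO, both fit directions.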

[15] = read-out: Thyroid Hormone Responsive (THRSP), THRSP (gene 7069); assay: LTEA_HepaRG_THRSP: Life Technologies and Expression Analysis (LTEA) Assay for Thyroid Hormone Responsive (THRSP) using HepaRG (AID 2283536)
Outline: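 qRT-PCR read-out (Fluidigm TaqMan), housekeeping-normalized (ACTB/GAPDH/POLR2A). HepaRG, 48 h chemical exposure, 8-pt half-log series from 100 uM in 0.5% DMSO, duplicates. Bidirectional curve fit vs 0.5% DMSO baseline.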

[16] = read-out: Cellular tumor antigen p53 (Homo sapiens) (UniProt P04637); assay: LTEA_HepaRG_TP53: Life Technologies and Expression Analysis (LTEA) Assay for Tumor Protein P53 (TP53) using HepaRG (AID 2283537)
Outline: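 HepaRG, 48 h exposure, top 100 uM, half-log 8-point, 0.5% DMSO vehicle, duplicates. Read: TP53 mRNA by TaqMan qRT-PCR, normalised to ACTB/GAPDH/POLR2A; bidirectional fit vs DMSO.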

[17] = read-out: Signal transducer and activator of transcription 3 (Homo sapiens) (UniProt P40763); assay: LTEA_HepaRG_STAT3: Life Technologies and Expression Analysis (LTEA) Assay for Signal transducer and activator of transcription (STAT3) using HepaRG (AID 2283529)
Outline: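 HepaRG, 48 h exposure, 8-pt half-log series (top 100 uM), 0.5% DMSO vehicle, duplicates. Readout: STAT3 transcript by Fluidigm qRT-PCR, housekeeping-normalized; bidirectional fit vs DMSO baseline.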

[18] = read-out: Transforming Growth Factor (TGFB1), TGFB1 (gene 7040); assay: LTEA_HepaRG_TGFB1: Life Technologies and Expression Analysis (LTEA) Assay for Transforming Growth Factor (TGFB1) Transporter using HepaRG (AID 2283533)
Outline: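 TGFB1 transcript measured by qRT-PCR with normalisation to three housekeeping genes (ACTB, GAPDH, POLR2A); human HepaRG line treated in duplicate for 48 hr with an 8-point series topping at 100 uM, 0.5% DMSO vehicle, bidirectionally fitted.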

Measured: AC50

Nuclear factor erythroid 2-related factor 2 (Homo sapiens), sequence (Q16236 whole entry, looked up): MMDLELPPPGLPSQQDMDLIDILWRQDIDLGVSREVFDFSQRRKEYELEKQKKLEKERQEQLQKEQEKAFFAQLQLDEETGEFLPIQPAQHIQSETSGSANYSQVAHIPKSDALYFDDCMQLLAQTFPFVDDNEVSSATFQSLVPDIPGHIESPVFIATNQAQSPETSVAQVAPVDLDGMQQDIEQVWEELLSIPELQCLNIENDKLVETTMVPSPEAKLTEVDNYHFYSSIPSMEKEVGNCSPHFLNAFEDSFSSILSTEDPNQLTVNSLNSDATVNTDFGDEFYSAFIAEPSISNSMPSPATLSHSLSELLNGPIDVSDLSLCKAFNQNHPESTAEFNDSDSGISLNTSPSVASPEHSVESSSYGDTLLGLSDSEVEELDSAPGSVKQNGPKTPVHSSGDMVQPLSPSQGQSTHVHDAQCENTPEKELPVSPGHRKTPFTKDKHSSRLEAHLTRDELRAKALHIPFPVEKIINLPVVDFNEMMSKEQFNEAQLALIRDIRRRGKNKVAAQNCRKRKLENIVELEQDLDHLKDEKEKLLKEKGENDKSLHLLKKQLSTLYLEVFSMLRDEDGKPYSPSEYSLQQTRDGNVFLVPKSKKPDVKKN
Nuclear factor NF-kappa-B p105 subunit (Homo sapiens), sequence (P19838 whole entry, looked up): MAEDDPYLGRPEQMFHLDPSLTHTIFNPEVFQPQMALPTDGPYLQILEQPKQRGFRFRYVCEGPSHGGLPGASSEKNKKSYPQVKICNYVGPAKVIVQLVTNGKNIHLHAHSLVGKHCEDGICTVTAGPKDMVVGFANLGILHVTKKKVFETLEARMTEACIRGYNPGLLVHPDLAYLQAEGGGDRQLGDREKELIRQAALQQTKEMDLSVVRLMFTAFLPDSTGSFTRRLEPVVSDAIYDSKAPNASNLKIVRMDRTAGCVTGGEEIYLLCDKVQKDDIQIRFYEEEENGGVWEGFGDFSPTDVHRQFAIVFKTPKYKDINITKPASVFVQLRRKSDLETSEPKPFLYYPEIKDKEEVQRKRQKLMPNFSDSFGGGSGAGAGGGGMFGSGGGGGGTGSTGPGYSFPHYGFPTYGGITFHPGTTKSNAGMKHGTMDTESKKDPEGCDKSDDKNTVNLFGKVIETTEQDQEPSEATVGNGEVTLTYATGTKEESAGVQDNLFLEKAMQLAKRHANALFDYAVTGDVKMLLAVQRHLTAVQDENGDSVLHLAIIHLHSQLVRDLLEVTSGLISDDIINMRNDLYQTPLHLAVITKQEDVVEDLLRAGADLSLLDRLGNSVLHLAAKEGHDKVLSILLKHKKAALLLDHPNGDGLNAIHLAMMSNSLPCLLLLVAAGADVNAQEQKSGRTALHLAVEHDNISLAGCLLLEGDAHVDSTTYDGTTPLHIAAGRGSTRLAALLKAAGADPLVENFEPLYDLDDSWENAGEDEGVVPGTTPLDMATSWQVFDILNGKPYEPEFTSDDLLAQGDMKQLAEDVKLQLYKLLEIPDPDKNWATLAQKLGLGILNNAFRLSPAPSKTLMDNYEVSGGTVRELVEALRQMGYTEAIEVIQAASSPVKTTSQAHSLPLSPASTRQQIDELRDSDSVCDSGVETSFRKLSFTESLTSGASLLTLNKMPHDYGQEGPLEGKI
Cellular tumor antigen p53 (Homo sapiens), sequence (P04637 whole entry, looked up): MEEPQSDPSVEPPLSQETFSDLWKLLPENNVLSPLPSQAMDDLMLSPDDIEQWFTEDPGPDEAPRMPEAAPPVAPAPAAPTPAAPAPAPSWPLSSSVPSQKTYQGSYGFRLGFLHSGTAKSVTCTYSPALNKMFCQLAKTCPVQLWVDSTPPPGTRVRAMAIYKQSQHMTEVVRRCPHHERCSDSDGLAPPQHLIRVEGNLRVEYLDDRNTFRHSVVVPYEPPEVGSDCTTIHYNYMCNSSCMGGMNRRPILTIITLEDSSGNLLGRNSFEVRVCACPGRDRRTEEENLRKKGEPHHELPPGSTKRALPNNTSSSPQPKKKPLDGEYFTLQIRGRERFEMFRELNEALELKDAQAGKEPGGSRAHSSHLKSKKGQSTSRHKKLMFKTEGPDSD
Signal transducer and activator of transcription 3 (Homo sapiens), sequence (P40763 whole entry, looked up): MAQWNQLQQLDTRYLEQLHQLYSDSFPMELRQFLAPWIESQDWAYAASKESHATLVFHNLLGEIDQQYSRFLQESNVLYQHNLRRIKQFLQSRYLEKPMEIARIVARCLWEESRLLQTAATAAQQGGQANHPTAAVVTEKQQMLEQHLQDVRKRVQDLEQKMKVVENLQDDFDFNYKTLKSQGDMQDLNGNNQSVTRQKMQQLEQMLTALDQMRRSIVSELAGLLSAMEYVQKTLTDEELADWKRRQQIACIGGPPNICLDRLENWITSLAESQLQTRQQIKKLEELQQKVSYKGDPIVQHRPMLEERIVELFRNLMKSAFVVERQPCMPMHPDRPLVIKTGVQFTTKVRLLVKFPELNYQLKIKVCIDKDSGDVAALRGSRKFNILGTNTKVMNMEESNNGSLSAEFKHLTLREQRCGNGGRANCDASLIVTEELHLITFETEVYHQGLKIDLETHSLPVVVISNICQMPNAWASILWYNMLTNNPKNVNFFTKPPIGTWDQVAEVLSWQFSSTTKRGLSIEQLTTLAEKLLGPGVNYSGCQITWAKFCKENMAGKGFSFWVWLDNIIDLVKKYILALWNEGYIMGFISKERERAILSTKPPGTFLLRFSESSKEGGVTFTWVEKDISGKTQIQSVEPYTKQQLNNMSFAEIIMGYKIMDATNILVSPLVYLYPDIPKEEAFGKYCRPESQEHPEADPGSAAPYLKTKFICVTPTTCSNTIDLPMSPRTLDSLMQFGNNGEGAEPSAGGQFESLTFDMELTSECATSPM

CC(C)(C)CC(C)(C)c1ccc(O)c(-n2nc3ccccc3n2)c1
inactive: MYC, MYC (gene 4609) | [1] | [2] | [3] | [4] | [5] | [7] | [8] | [9] | [10] | [11] | [12] | [13] | [14] | [16]
active: [6] 74.5 µM | [15] 77.9 µM

Cc1cc(C)c(O)c(C)c1
inactive: MYC, MYC (gene 4609) | [1] | [2] | [4] | [5] | [6] | [7] | [8] | [9] | [10] | [11] | [12] | [13] | [14] | [15] | [16]

COCC(C)O (centres undefined)
inactive: MYC, MYC (gene 4609) | [1] | [2] | [3] | [4] | [5] | [6] | [7] | [8] | [9] | [10] | [11] | [12] | [13] | [14] | [15] | [16]

O=C(O)Cc1cc(I)c(Oc2cc(I)c(O)c(I)c2)c(I)c1
inactive: [13]
active: MYC, MYC (gene 4609) 52 µM | [1] 51.5 µM | [2] 0.228 µM | [3] 52.8 µM | [4] 54.9 µM | [5] 59.9 µM | [6] 53.1 µM | [7] 49.6 µM | [8] 33.5 µM | [9] 54.9 µM | [10] 62.9 µM | [11] 56.2 µM | [12] 52.4 µM | [14] 55.3 µM | [15] 56 µM | [16] 59.1 µM

CCCCC(CC)COC(=O)CCCCC(=O)OCc1ccccc1 (centres undefined)
inactive: MYC, MYC (gene 4609) | [1] | [2] | [4] | [5] | [6] | [7] | [8] | [9] | [10] | [17] | [11] | [12] | [13] | [18] | [14] | [15] | [16]

CC[C@H](C)[C@@H](C(=O)O)n1sc2ccccc2c1=O
inactive: MYC, MYC (gene 4609) | [1] | [2] | [4] | [5] | [6] | [7] | [8] | [9] | [10] | [17] | [11] | [12] | [13] | [14] | [15] | [16]

CC(=O)NC1(c2cccc(F)c2)CCN(CC[C@@]2(c3ccc(Cl)c(Cl)c3)CN(c3ccccc3)C(=O)CO2)CC1
active: [3] 61.6 µM | [5] 65.3 µM | [6] 77.2 µM | [9] 76.3 µM | [11] 79.7 µM | [15] 20.5 µM
inactive: MYC, MYC (gene 4609) | [1] | [2] | [4] | [7] | [8] | [10] | [12] | [13] | [14] | [16]
